About 83,000 compounds went through this panel and 20% of them were active in at least one assay; those are over-represented in the sample as a whole.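 Results are percent growth after 48 hours of single-concentration exposure. 100 means growth as in untreated cells, lower positive values show inhibition; negative values down to -100 show cell death.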 Calls of active or inactive are those of the source. How the source made its calls: active means growth percent below 10; inactive means the rest.
Tests used:
Assay in all cases: NCI-60 one-dose screen, 48 h (100 = growth as untreated, 0 = no growth, -100 = all killed)
Conditions in all cases: 10 µM unless noted
DU-145 prostate = test system: DU-145 prostate
K-562 leukemia = test system: K-562 leukemia
MALME-3M melanoma = test system: MALME-3M melanoma
MDA-MB-231 breast = test system: MDA-MB-231 breast
SF-268 CNS = test system: SF-268 CNS
SF-295 CNS = test system: SF-295 CNS
SF-539 CNS = test system: SF-539 CNS
UACC-257 melanoma = test system: UACC-257 melanoma
M14 melanoma = test system: M14 melanoma

Measured: growth

COc1cc(C2CC(c3cccc(Nc4ccncc4)c3)=NN2C(C)=O)cc(OC)c1OC (stereo unspecified)
inactive: DU-145 prostate 107% | K-562 leukemia 34.7% | MALME-3M melanoma 80% | MDA-MB-231 breast 92.8% | SF-268 CNS 94.4% | SF-295 CNS 94.9% | SF-539 CNS 89.1% | UACC-257 melanoma 91.5% | M14 melanoma 100%

OC1(c2ccc(Cl)c(C(F)(F)F)c2)CCN(CCCC(c2ccc(F)cc2)c2ccc(F)cc2)CC1
active: DU-145 prostate -97% | K-562 leukemia -20.2% | MALME-3M melanoma -75.3% | MDA-MB-231 breast -87.6% | SF-268 CNS -90% | SF-295 CNS -85.3% | SF-539 CNS -74.6% | UACC-257 melanoma -85.6% | M14 melanoma -84.8%

COc1ccccc1/C=C1\COc2ccc(-c3ccccc3)cc2C1=O
inactive: MALME-3M melanoma 73.7% | MDA-MB-231 breast 43.8% | SF-268 CNS 22.1% | SF-295 CNS 22.2% | SF-539 CNS 30.5% | UACC-257 melanoma 56.9% | M14 melanoma 17.4%
active: DU-145 prostate 7.94% | K-562 leukemia 3.54%

CCC(C)N(CCNc1cc(OC)cc2cccnc12)CCC(C)C (stereo unspecified)
inactive: DU-145 prostate 95.6% | K-562 leukemia 83.2% | MALME-3M melanoma 121% | MDA-MB-231 breast 84.5% | SF-268 CNS 78.6% | SF-295 CNS 97% | SF-539 CNS 101% | UACC-257 melanoma 87.3% | M14 melanoma 82.4%

Clc1cc(Cl)cc(N2N=C(c3cccc(Nc4ccncc4)c3)CC2c2ccc(Br)cc2)c1 (stereo unspecified)
inactive: DU-145 prostate 35.2% | MALME-3M melanoma 23.7% | MDA-MB-231 breast 57.1% | SF-268 CNS 77.1% | SF-295 CNS 36.9% | SF-539 CNS 76.6% | UACC-257 melanoma 79.4% | M14 melanoma 108%
active: K-562 leukemia 1.66%

CN1C2CCC1CN(c1cnc(C(=O)Nc3cc(F)cc4cccnc34)cn1)C2
inactive: DU-145 prostate 74.6% | K-562 leukemia 15.7% | MALME-3M melanoma 41% | MDA-MB-231 breast 31.4% | SF-268 CNS 85.6% | SF-295 CNS 97.6% | SF-539 CNS 70.4% | UACC-257 melanoma 42.7% | M14 melanoma 54.3%

O=S(=O)(NCCNc1nccc(-c2c(-c3ccc(F)c(O)c3)nc3occn23)n1)c1ccccc1
inactive: DU-145 prostate 57.1% | K-562 leukemia 33.6% | MDA-MB-231 breast 27.7% | SF-268 CNS 57% | SF-295 CNS 93.3% | SF-539 CNS 96% | UACC-257 melanoma 25% | M14 melanoma 18.8%
active: MALME-3M melanoma -0.538%

CN1CCN(c2ccc3nc(-c4cc(C(C)(C)C)c(O)c(C(C)(C)C)c4)[nH]c3c2)CC1
active: K-562 leukemia -11.3% | MALME-3M melanoma -91.6% | UACC-257 melanoma -53.2%
inactive: DU-145 prostate 77.6% | MDA-MB-231 breast 38.6% | SF-268 CNS 72.7% | SF-295 CNS 93.7% | SF-539 CNS 64.4% | M14 melanoma 11%

CN1CCN(Cc2ccc(NC(=O)c3cncc(C#Cc4cnccc4C(F)(F)F)c3)cc2C(F)(F)F)CC1
active: K-562 leukemia 8.53%
inactive: DU-145 prostate 105% | MALME-3M melanoma 15.3% | MDA-MB-231 breast 55.6% | SF-268 CNS 92.1% | SF-295 CNS 88.6% | SF-539 CNS 28.8% | UACC-257 melanoma 80.4% | M14 melanoma 35.2%

O=C(NCCc1ccccn1)OCc1nc2nc(Cl)nc(N3CCOCC3)c2[nH]1
inactive: DU-145 prostate 12% | MALME-3M melanoma 67.8% | MDA-MB-231 breast 28.5% | SF-268 CNS 24.3% | SF-295 CNS 91.4% | UACC-257 melanoma 30.6%
active: K-562 leukemia 0.32% | SF-539 CNS -13.4% | M14 melanoma 4.12%

Cc1ccc(C2CC(c3cccc(Nc4ccncc4)c3)=NN2c2cc(Cl)cc(Cl)c2)cc1 (stereo unspecified)
inactive: DU-145 prostate 30.8% | MDA-MB-231 breast 40.9% | SF-268 CNS 82.8% | SF-539 CNS 78.1% | UACC-257 melanoma 76.2%
active: K-562 leukemia 1.45% | MALME-3M melanoma 1.81% | SF-295 CNS -6.71% | M14 melanoma 2.02%

Cc1cccc(C)c1-c1cc(Cc2ccc(Cl)cc2)c(=O)[nH]n1
inactive: DU-145 prostate 105% | K-562 leukemia 89.5% | MALME-3M melanoma 111% | MDA-MB-231 breast 94.3% | SF-268 CNS 93.6% | SF-295 CNS 104% | SF-539 CNS 111% | UACC-257 melanoma 42.3% | M14 melanoma 114%

CC(=O)Nc1ccc(C(=O)Nc2cc(-c3ccccc3)ccc2N)cc1
inactive: DU-145 prostate 73.2% | K-562 leukemia 39.2% | MALME-3M melanoma 80.6% | MDA-MB-231 breast 92.5% | SF-268 CNS 68.2% | SF-295 CNS 58.7% | SF-539 CNS 81% | UACC-257 melanoma 72.6% | M14 melanoma 77.3%

c1ccc(-c2nnc(Nc3ccc4c(c3)OCCO4)o2)c(NCc2ccncc2)c1
inactive: K-562 leukemia 12.1% | MALME-3M melanoma 53.6% | MDA-MB-231 breast 15.4% | SF-268 CNS 14.3% | UACC-257 melanoma 68.3%
active: DU-145 prostate -22% | SF-295 CNS 3.68% | SF-539 CNS -2.94% | M14 melanoma -17.8%

COc1ccc(C2CC(c3cccc(Nc4ccncc4)c3)=NN2c2ccc(Cl)cc2)cc1 (stereo unspecified)
active: K-562 leukemia 0.0732% | MALME-3M melanoma -49.9%
inactive: DU-145 prostate 23.6% | MDA-MB-231 breast 40.6% | SF-268 CNS 62.1% | SF-295 CNS 53.9% | SF-539 CNS 76.4% | UACC-257 melanoma 12.6% | M14 melanoma 100%

CN(Cc1ccccc1)c1nc(Cl)c(C2CC(c3ccc(Cl)cc3)=Cc3[nH][nH]c(=O)c32)s1 (stereo unspecified)
inactive: DU-145 prostate 104% | K-562 leukemia 42.5% | MALME-3M melanoma 104% | MDA-MB-231 breast 113% | SF-268 CNS 92.1% | SF-295 CNS 90.2% | SF-539 CNS 88.1% | UACC-257 melanoma 102% | M14 melanoma 107%

COc1ccc2c(c1)OC1=C(C(=O)OC1)C2c1cc(OC)c(OC)c(OC)c1 (stereo unspecified)
active: DU-145 prostate 6.88% | SF-295 CNS 8.32% | SF-539 CNS 0.966%
inactive: K-562 leukemia 14.1% | MALME-3M melanoma 61.1% | MDA-MB-231 breast 42.7% | SF-268 CNS 32% | UACC-257 melanoma 39.6% | M14 melanoma 10.2%

CC(=O)N1N=C(c2cccc(Nc3ccncc3)c2)CC1c1ccc2c(c1)OCO2 (stereo unspecified)
active: M14 melanoma -69.4%
inactive: DU-145 prostate 104% | K-562 leukemia 27.4% | MALME-3M melanoma 74.9% | MDA-MB-231 breast 86.9% | SF-268 CNS 91.8% | SF-295 CNS 89.9% | SF-539 CNS 77.9% | UACC-257 melanoma 100%

CC(=O)c1c[nH]c2ccc(-c3ccnc(Nc4ccc(NC(=O)C5CCCC5)c(CN5CCOCC5)c4)n3)cc12
active: DU-145 prostate -1.77% | K-562 leukemia 5.74% | MALME-3M melanoma -81.8% | MDA-MB-231 breast -8.4% | SF-268 CNS -41.7% | SF-295 CNS -46.2% | SF-539 CNS -84.6% | UACC-257 melanoma -27.5% | M14 melanoma -67.7%

COc1cccc(CCC(=O)c2cc3c(N)c(C(=O)Nc4ccccc4)sc3nc2C)c1
inactive: DU-145 prostate 65.8% | K-562 leukemia 12.2% | MALME-3M melanoma 27% | MDA-MB-231 breast 44.9% | SF-268 CNS 53.4% | SF-295 CNS 24.9% | SF-539 CNS 23.9% | UACC-257 melanoma 63.3% | M14 melanoma 23.3%

COc1cc(NCCN(CC(C)C)C2CCCC2)c2ncccc2c1
inactive: DU-145 prostate 104% | K-562 leukemia 99% | MALME-3M melanoma 126% | MDA-MB-231 breast 79% | SF-268 CNS 86% | SF-295 CNS 94.1% | SF-539 CNS 98.3% | UACC-257 melanoma 91.5% | M14 melanoma 102%

CCN(CC)CCCC(C)Nc1c2c(nc3ccc(OC)cc13)CCCC2 (stereo unspecified)
inactive: DU-145 prostate 111% | K-562 leukemia 79.9% | MALME-3M melanoma 118% | MDA-MB-231 breast 79.8% | SF-268 CNS 86.2% | SF-295 CNS 78% | SF-539 CNS 89.8% | UACC-257 melanoma 112% | M14 melanoma 100%

Cc1nc2sc(C(=O)Nc3cccc(Br)c3)c(N)c2cc1C(=O)c1ccc(C(F)(F)F)cc1
inactive: DU-145 prostate 69.3% | K-562 leukemia 84.2% | MALME-3M melanoma 81% | MDA-MB-231 breast 63.8% | SF-268 CNS 79.4% | SF-295 CNS 67.7% | SF-539 CNS 56.5% | UACC-257 melanoma 95.2% | M14 melanoma 69.2%

COc1ccc(C(=O)c2cc3c(N)c(C(=O)Nc4cccc(Cl)c4C)sc3nc2C)cc1
active: DU-145 prostate 9.62% | K-562 leukemia 2.9% | SF-539 CNS -10.2% | M14 melanoma 5.63%
inactive: MALME-3M melanoma 54.5% | MDA-MB-231 breast 15% | SF-268 CNS 18.4% | SF-295 CNS 26.5% | UACC-257 melanoma 57.6%

CNC(=O)c1c(NC(=O)c2ccc(C(C)C)cc2)sc2c(CN(C)C)c(O)ccc12
inactive: DU-145 prostate 97.4% | MALME-3M melanoma 88.5% | MDA-MB-231 breast 95% | SF-268 CNS 90.8% | SF-295 CNS 97.7% | SF-539 CNS 97.3% | UACC-257 melanoma 110% | M14 melanoma 86.8%
active: K-562 leukemia -7.46%

COc1nc(N)nc(-n2c(-c3ccc(C)cc3)nc3ccccc32)c1NCc1ccc(C)cc1
inactive: DU-145 prostate 103% | K-562 leukemia 87.2% | MALME-3M melanoma 105% | MDA-MB-231 breast 80.4% | SF-268 CNS 94.9% | SF-295 CNS 92.8% | SF-539 CNS 98.3% | UACC-257 melanoma 100% | M14 melanoma 95.6%

Clc1nc(Cl)c2ncn(CC3(Cn4cnc5c(Cl)nc(Cl)nc54)COC3)c2n1
active: DU-145 prostate -100% | K-562 leukemia -70.4% | MALME-3M melanoma -69.8% | MDA-MB-231 breast -88.9% | SF-268 CNS -73.7% | SF-295 CNS -83.6% | SF-539 CNS -93.4% | UACC-257 melanoma -90.9% | M14 melanoma -92.7%

COc1ccc(-c2nc(N/N=C/c3c[nH]c4ccccc34)nc(N3CCOCC3)c2C#N)cc1
inactive: DU-145 prostate 79.7% | K-562 leukemia 38% | MALME-3M melanoma 80.3% | MDA-MB-231 breast 72.4% | SF-268 CNS 95.5% | SF-295 CNS 68.2% | SF-539 CNS 67.6% | UACC-257 melanoma 21.4% | M14 melanoma 88.5%

COc1cc(COC(=O)CCCCC[P+](c2ccccc2)(c2ccccc2)c2ccccc2)c(OC)c2c1OCO2
active: MALME-3M melanoma 5.27%
inactive: DU-145 prostate 83.5% | K-562 leukemia 19.4% | MDA-MB-231 breast 70.2% | SF-268 CNS 75.1% | SF-295 CNS 76.9% | SF-539 CNS 78.2% | UACC-257 melanoma 15.6% | M14 melanoma 43.3%

— PubChem BioAssay (NCI)
